Source: publication PMC11062922 (Nature Chemical Biology, 2023)
Read-outs that look alike come from different tables or passages of the source.

Assays:
Parameters in all cases: species or system human, MV4-11 + K-562 + COLO205 + SK-N-BE2 + OVCAR-8
[1] = tested on: AURKA; settings: read-out: apparent Kd, n = 1
[2] = tested on: BCR; settings: read-out: apparent Kd, n = 1
[3] = tested on: MAPK10; settings: read-out: apparent Kd, n = 1
[4] = tested on: MAPK9; settings: read-out: apparent Kd, n = 1
[5] = tested on: PRKAG2; settings: read-out: apparent Kd, n = 1
[6] = tested on: RPS6KA4; settings: read-out: apparent Kd, n = 1
[7] = tested on: STK16; settings: read-out: apparent Kd, n = 1
[8] = tested on: STK4; settings: read-out: apparent Kd, n = 1
[9] = tested on: TNK1; settings: read-out: apparent Kd, n = 1
[10] = tested on: ATM; settings: read-out: apparent Kd; compound concentrations:100 nM and 1000 nM (sheet 'Samples'); n = 1
[11] = tested on: CAMKK2; settings: read-out: apparent Kd, n = 1
[12] = tested on: CHEK1; settings: read-out: apparent Kd, n = 1
[13] = tested on: EPHA4; settings: read-out: apparent Kd, n = 1
[14] = tested on: EPHA5; settings: read-out: apparent Kd, n = 1
[15] = tested on: CSNK1D; settings: read-out: apparent Kd, n = 1
[16] = tested on: MARK3; settings: read-out: apparent Kd, n = 1
[17] = tested on: PRKACA; settings: read-out: apparent Kd, n = 1
[18] = tested on: PRKACB; settings: read-out: apparent Kd, n = 1
[19] = tested on: PIP4K2C; settings: read-out: apparent Kd, n = 1
[20] = tested on: CDK16; settings: read-out: apparent Kd; compound concentrations: 100 nM and 1000 nM (sheet 'Samples'), CATDS: 6.29330119004379E-3; n = 1
[21] = compound concentrations:100 nM and 1000 nM (sheet 'Samples')

SMILES: CNC(=O)c1ccccc1Nc1nc(Nc2ccc(N3CCOCC3)cc2)ncc1Cl.Cl [GSK1576028A]
- potency estimated from few doses [1, 21]: 11 nM
- potency estimated from few doses [2, 21]: 781 nM
- potency estimated from few doses [3, 21]: 60.1 nM
- potency estimated from few doses [4, 21]: 220 nM
- potency estimated from few doses [5, 21]: 587 nM
- potency estimated from few doses [6, 21]: 427 nM
- potency estimated from few doses [7, 21]: 1770 nM
- potency estimated from few doses [8, 21]: 675 nM
- potency estimated from few doses [9, 21]: 7.93 nM

SMILES: CN1C[C@@H]2Cn3c(c(C4=C(c5cn(C)c6ccccc56)C(=O)NC4=O)c4ccccc43)C[C@H]2C1.Cl [RO0320234-001]
- potency estimated from few doses [10]: 29.7 nM
- potency estimated from few doses [1, 21]: 368 nM
- potency estimated from few doses [2, 21]: 57.1 nM
- potency estimated from few doses [11, 21]: 1430 nM
- potency estimated from few doses [12, 21]: 1280 nM
- potency estimated from few doses [13, 21]: 321 nM
- potency estimated from few doses [14, 21]: 207 nM
- potency estimated from few doses [6, 21]: 1630 nM
- potency estimated from few doses [9, 21]: 9.27 nM

SMILES: CCOC(=O)N1CCC(n2cnc(-c3ccc(F)cc3)c2-c2ccnc(N)n2)CC1 [SB-219952]
- potency estimated from few doses ([1]; compound concentrations: 100 nM and 1000 nM (sheet 'Samples'), CATDS: 9.8512895449749706E-3): 901 nM
- potency estimated from few doses ([11]; compound concentrations: 100 nM and 1000 nM (sheet 'Samples'), CATDS: 1.08972773288713E-2): 701 nM
- potency estimated from few doses ([12]; compound concentrations: 100 nM and 1000 nM (sheet 'Samples'), CATDS: 8.4863258398705493E-3): 1390 nM
- potency estimated from few doses ([15]; compound concentrations: 100 nM and 1000 nM (sheet 'Samples'), CATDS: 0.19590664085395099): 9.15 nM
- potency estimated from few doses ([13]; compound concentrations: 100 nM and 1000 nM (sheet 'Samples'), CATDS: 1.2785015902171799E-2): 493 nM
- potency estimated from few doses ([14]; compound concentrations: 100 nM and 1000 nM (sheet 'Samples'), CATDS: 1.42398980321412E-2): 397 nM
- potency estimated from few doses ([3]; compound concentrations: 100 nM and 1000 nM (sheet 'Samples'), CATDS: 4.1731696442012502E-2): 69 nM
- potency estimated from few doses ([4]; compound concentrations: 100 nM and 1000 nM (sheet 'Samples'), CATDS: 3.1045225372311899E-2): 107 nM
- potency estimated from few doses ([16]; compound concentrations: 100 nM and 1000 nM (sheet 'Samples'), CATDS: 8.6555083221940901E-3): 1300 nM
- potency estimated from few doses ([17]; compound concentrations: 100 nM and 1000 nM (sheet 'Samples'), CATDS: 8.0141425433071494E-3): 1690 nM
- potency estimated from few doses ([18]; compound concentrations: 100 nM and 1000 nM (sheet 'Samples'), CATDS: 7.9637145567790901E-3): 1730 nM
- potency estimated from few doses ([5]; compound concentrations: 100 nM and 1000 nM (sheet 'Samples'), CATDS: 9.8371603155967009E-3): 905 nM
- potency estimated from few doses ([9]; compound concentrations: 100 nM and 1000 nM (sheet 'Samples'), CATDS: 1.30567209660681E-2): 472 nM

SMILES: CCn1c(-c2nonc2N)nc2c(C#CC(C)(C)O)nc(OCCN)cc21.CCn1c(-c2nonc2N)nc2c(C#CC(C)(C)O)nc(OCCN)cc21.Cl.Cl [GSK902056A]
- potency estimated from few doses [17, 21]: 1200 nM
- potency estimated from few doses [18, 21]: 1000 nM

SMILES: Cc1cccc(-c2nc(Nc3ccncc3)c3sccc3n2)n1 [GW869641X]
- potency estimated from few doses [15, 21]: 185 nM
- potency estimated from few doses [3, 21]: 1140 nM

SMILES: CC(C)N1CCC(n2cnc(-c3ccc(F)cc3)c2-c2ccnc(N)n2)CC1 [SB-223132]
- potency estimated from few doses [1, 21]: 931 nM
- potency estimated from few doses [2, 21]: 660 nM
- potency estimated from few doses [11, 21]: 940 nM
- potency estimated from few doses [12, 21]: 1740 nM
- potency estimated from few doses [15, 21]: 25.1 nM
- potency estimated from few doses [13, 21]: 692 nM
- potency estimated from few doses [14, 21]: 545 nM
- potency estimated from few doses [3, 21]: 1330 nM
- potency estimated from few doses [16, 21]: 1770 nM
- potency estimated from few doses [19, 21]: 1200 nM
- potency estimated from few doses [17, 21]: 1710 nM
- potency estimated from few doses [5, 21]: 1040 nM

SMILES: Cl.Cl.NCC(C(=O)Nc1cc(Br)c(-c2ccnc3[nH]ccc23)s1)c1ccccc1.NCC(C(=O)Nc1cc(Br)c(-c2ccnc3[nH]ccc23)s1)c1ccccc1 (stereo not drawn) [GSK1269851A]
- potency estimated from few doses [10]: 275 nM
- potency estimated from few doses [1, 21]: 768 nM
- potency estimated from few doses [2, 21]: 90.4 nM
- potency estimated from few doses [11, 21]: 1310 nM
- potency estimated from few doses [12, 21]: 1700 nM
- potency estimated from few doses [13, 21]: 510 nM
- potency estimated from few doses [14, 21]: 74.9 nM
- potency estimated from few doses [19, 21]: 1930 nM
- potency estimated from few doses [18, 21]: 1920 nM
- potency estimated from few doses [5, 21]: 111 nM
- potency estimated from few doses [9, 21]: 62.7 nM

SMILES: COc1ccc(Nc2ncc(C#N)c(Nc3ccccc3C(N)=O)n2)cc1N1CCN(C)CC1.Cl [GSK1558669A]
- potency estimated from few doses ([1]; compound concentrations: 100 nM and 1000 nM (sheet 'Samples'), CATDS: 3.9666626948294099E-2): 12 nM
- potency estimated from few doses ([2]; compound concentrations: 100 nM and 1000 nM (sheet 'Samples'), CATDS: 1.27803345453226E-2): 96.9 nM
- potency estimated from few doses ([11]; compound concentrations: 100 nM and 1000 nM (sheet 'Samples'), CATDS: 6.1789819356504504E-3): 1430 nM
- potency estimated from few doses [20]: 1270 nM
- potency estimated from few doses ([12]; compound concentrations: 100 nM and 1000 nM (sheet 'Samples'), CATDS: 1.1194862883684801E-2): 137 nM
- potency estimated from few doses ([3]; compound concentrations: 100 nM and 1000 nM (sheet 'Samples'), CATDS: 6.8664179629566802E-3): 783 nM
- potency estimated from few doses ([4]; compound concentrations: 100 nM and 1000 nM (sheet 'Samples'), CATDS: 7.8754696697006001E-3): 427 nM
- potency estimated from few doses ([16]; compound concentrations: 100 nM and 1000 nM (sheet 'Samples'), CATDS: 1.02819135302623E-2): 174 nM
- potency estimated from few doses ([19]; compound concentrations: 100 nM and 1000 nM (sheet 'Samples'), CATDS: 5.8169442722308101E-3): 2240 nM
- potency estimated from few doses ([5]; compound concentrations: 100 nM and 1000 nM (sheet 'Samples'), CATDS: 1.3647831185805001E-2): 82.8 nM
- potency estimated from few doses ([6]; compound concentrations: 100 nM and 1000 nM (sheet 'Samples'), CATDS: 8.4346807860121598E-3): 330 nM
- potency estimated from few doses ([7]; compound concentrations: 100 nM and 1000 nM (sheet 'Samples'), CATDS: 6.09253969178725E-3): 1570 nM
- potency estimated from few doses ([8]; compound concentrations: 100 nM and 1000 nM (sheet 'Samples'), CATDS: 6.7227641521754398E-3): 872 nM
- potency estimated from few doses ([9]; compound concentrations: 100 nM and 1000 nM (sheet 'Samples'), CATDS: 3.9834731570335402E-2): 11.9 nM

SMILES: O=C1N=C(NCCc2ccc(Cl)cc2)S/C1=C\c1ccc2ncccc2c1 [RO4498479-000]
- potency estimated from few doses ([1]; compound concentrations: 100 nM and 1000 nM (sheet 'Samples'), CATDS: 1.0602350822893101E-2): 486 nM
- potency estimated from few doses ([2]; compound concentrations: 100 nM and 1000 nM (sheet 'Samples'), CATDS: 1.6408594866795901E-2): 215 nM
- potency estimated from few doses ([11]; compound concentrations: 100 nM and 1000 nM (sheet 'Samples'), CATDS: 9.9016852028132405E-3): 568 nM
- potency estimated from few doses ([12]; compound concentrations: 100 nM and 1000 nM (sheet 'Samples'), CATDS: 7.8682297996918397E-3): 1070 nM
- potency estimated from few doses ([13]; compound concentrations: 100 nM and 1000 nM (sheet 'Samples'), CATDS: 1.4543255052935199E-2): 263 nM
- potency estimated from few doses ([14]; compound concentrations: 100 nM and 1000 nM (sheet 'Samples'), CATDS: 2.0414571032165901E-2): 153 nM
- potency estimated from few doses ([16]; compound concentrations: 100 nM and 1000 nM (sheet 'Samples'), CATDS: 8.4864305198955707E-3): 848 nM
- potency estimated from few doses ([19]; compound concentrations: 100 nM and 1000 nM (sheet 'Samples'), CATDS: 8.2219500153899797E-3): 930 nM
- potency estimated from few doses ([17]; compound concentrations: 100 nM and 1000 nM (sheet 'Samples'), CATDS: 8.4640851007318392E-3): 854 nM
- potency estimated from few doses ([18]; compound concentrations: 100 nM and 1000 nM (sheet 'Samples'), CATDS: 9.3487346254019794E-3): 654 nM
- potency estimated from few doses ([5]; compound concentrations: 100 nM and 1000 nM (sheet 'Samples'), CATDS: 1.04447346657642E-2): 503 nM
- potency estimated from few doses ([6]; compound concentrations: 100 nM and 1000 nM (sheet 'Samples'), CATDS: 7.6189107816006501E-3): 1190 nM
- potency estimated from few doses ([9]; compound concentrations: 100 nM and 1000 nM (sheet 'Samples'), CATDS: 1.8006750719606699E-2): 185 nM

SMILES: Cc1ccc2c(-c3ccncc3)c(-c3ccc(F)cc3)nn2c1.Cl [GW461484A]
- potency estimated from few doses [10]: 262 nM
- potency estimated from few doses [2, 21]: 545 nM
- potency estimated from few doses [11, 21]: 1180 nM
- potency estimated from few doses [12, 21]: 1870 nM
- potency estimated from few doses [15, 21]: 125 nM
- potency estimated from few doses [13, 21]: 550 nM
- potency estimated from few doses [14, 21]: 429 nM
- potency estimated from few doses [19, 21]: 1560 nM
- potency estimated from few doses [17, 21]: 1900 nM
- potency estimated from few doses [5, 21]: 417 nM
- potency estimated from few doses [9, 21]: 280 nM
